Assay outcomes (PubChem BioAssay)
Compounds with a hit are over-represented: about 17% of the library has one in this group of screens.
HT1080 IDH1KD tx = toxicity to HT-1080 IDH1 knockdown cells (counter line); AID 686971; Potency, µM (series often up to 46.1 µM), for inactives: at the highest dose activity, negative = toxicity, actives largely listed as cytotoxic; HT-1080 IDH1 knockdown viability, ATP luminescence, 48 h; actives 2% (n = 360,000);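 note: 0% = DMSO wells and -100% = cell-free medium wells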
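After a 2 h attachment period, IDH1KD HT-1080 cells took pin-transferred compound for 48 h at 37 °C; ATP-based luminescence after 10 min room-temperature reagent incubation reported viability.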
TDP1 cell CPT = DT40-hTDP1 cell growth loss with CPT; Potency, µM (highest dose often 46.2 µM), inactives show top-dose activity change, negative = growth inhibition, most hits filed as inhibitors; AID 686979; actives 12% (n = 420,000); chicken DT40 Tdp1-/-;hTDP1 cells + 20 nM CPT, ATP luminescence, 48 h; note: % is set by controls: 0 for no effect and ±100 for the full control effect; nearly all actives have a fitted effect of over 55% in size
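Cell growth measured by CellTiter-Glo luminescence after a minimum 48 h, 37 C compound exposure with 20 nM CPT in Tdp1-knockout DT40 cells stably expressing hTDP1, seeded 400/well; qHTS titration format.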
HT1080-NT tox = kills 2HG-producing HT-1080-NT fibrosarcoma cells; Potency, µM (doses to about 46.1 µM), without a hit: top-dose activity, negative = less viability, most hits filed as cytotoxic; actives 1.6% (n = 360,000); AID 686970; HT-1080-NT fibrosarcoma viability, CellTiter-Glo ATP luminescence, 48 h;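 note: NT is the 2HG producing partner of a matched IDH1 knockdown line; 0% = DMSO-treated cells and -100% = media-only wells without cells; nearly all actives have a fitted effect of over 55% in size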
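HT-1080-NT fibrosarcoma cells (2HG-overproducing), 750 cells/well in RPMI with 5% FBS, dosed after 2 h and incubated 48 h at 37C. CellTiter-Glo luminescence normalized to DMSO and no-cell wells; concentration-response curves fitted and classed.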
DT40 TDP1 no CPT = qHTS for Inhibitors of human tyrosyl-DNA phosphodiesterase 1 (TDP1): qHTS in cells in absence of CPT | AID 686978, 2013 | Potency, µM (highest dose often 46.2 µM), inactives show top-dose activity change, negative = growth inhibition, hits mostly inhibitors | DT40 Tdp1-/- hTDP1 cells, no CPT, ATP luminescence, 48 h | actives 15% (n = 420,000); note: % is set by controls: 0 for no effect and ±100 for the full control effect; nearly all actives have a fitted effect of over 55% in size
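Growth kinetics read by CellTiter-Glo luminescence after ≥48 hr at 37 °C. Cells: DT40 Tdp1-/- stably carrying human TDP1, 400 per well, compound exposure in the absence of CPT (DMSO vehicle).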
TGFb inhibitor = TGF-b pathway inhibition | HepG2 CAGA-GFP TGF-b/SMAD3 reporter, GFP fluorescence, 18 h; TGF-beta stimulated, 500 pg/mL final | Potency, µM (highest dose often 46.1 µM), without a hit: top-dose activity, negative = inhibition, most hits filed as inhibitors | actives 1.2% (n = 410,000); note: % is set by controls: 0 for no effect and ±100 for the full control effect; nearly all actives have a fitted effect of over 65% in size
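TGF-beta reporter screen: HEPG2 CAGA-GFP, 1% FBS, 500 pg/mL TGF-beta final, 18 h; per-cell GFP summed per well; curves fitted and categorized by class.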
HepG2 tox = counter-screen for TGF-b inhibitors: cytotoxicity in HepG2 cells. HepG2 CAGA-GFP viability, ATP luminescence, 18 h. Potency, µM (highest dose often 46.1 µM), for the others: at the top dose activity change, negative = cytotoxicity, actives largely listed as cytotoxic. actives 0.76% (n = 410,000). AID 588856
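CellTiter-Glo luminescence gave cytotoxicity after 18 hours at 37 degrees C. The cells were HepG2 CAGA-GFP in 1% FBS DMEM, stimulated with 500 pg/mL TGF-beta after compound addition. %Activity was normalised to no-cell wells (complete cell-killing) and DMSO (no toxicity), and curves were fitted and classified.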
An asterisk follows results filed as active; ? = inconclusive; . = not tested or not shown; [ ] = another dose, or the depositor's remark. Calls come from the whole dose curve; as a rule, active = well fitted curve in the direction sought with a large enough effect; inconclusive = small, poorly fitted or top-dose-only effect, or another doubt; inactive = no such curve, though single readings can be large; an effect the other way counts as inactive or inconclusive. Potency is the fitted concentration of half-maximal effect.

SMILES	HT1080 IDH1KD tx	TDP1 cell CPT	HT1080-NT tox	DT40 TDP1 no CPT	TGFb inhibitor	HepG2 tox
Cc1cccn2c(=O)c3cc(C#N)c(=NC(=O)c4ccco4)n(Cc4ccco4)c3nc12	?	-7.2%	7.9%	?	-17.5%	1.3%
COc1ccc(C(O)c2nc(-c3cnc4ccccc4c3)cs2)cc1 (configuration not stated)	-3.3%	?	0.9%	14.6µM*	-7.6%	-18.9%
O=C(NCc1ccon1)C1CCC(=O)N(CCc2cccc(F)c2)C1 (configuration not stated)	-0.7%	1.4%	0.0%	2.3%	-13.3%	-8.5%
Cc1nc2c(C)cccn2c(=O)c1NC(=O)c1ccc2c(c1)OCO2	0.3%	1.7%	1.6%	-6.8%	24.2%	-32.2%
COc1ccc(S(=O)(=O)N2CCCCC2)cc1NC(=O)c1ccc(N2CCCC2=O)cc1	-4.7%	-18.6%	0.3%	-1.1%	16.1%	-0.2%
Nc1c(C(=O)Nc2ccccc2Br)sc2nc(-c3cccs3)ccc12	.	?	.	?	-0.9%	-1.6%
COc1cc(C(=O)OCC(C)=O)ccc1OCc1c(C)noc1C	18.4µM*	?	?	?	-3.8%	2.5%
COc1ccc(C2CC3(CC(C)(C)NC(SC)=N3)Oc3cc(O)cc(C)c32)cc1 (configuration not stated)	?	4.61µM*	?	5.17µM*	?	-55.8%
CCOC(=O)[C@]12CCCC=C1N(Cc1ccco1)C(=O)[C@H](CC(=O)NCCC(C)C)C2	7.1%	?	20.1%	16.4µM*	.	.
FC(F)(F)c1cccc(Cn2c3[n+](c4ccc(C(F)(F)F)cc42)CCCCC3)c1	-21.2%	?	-22.0%	23.1µM*	-2.5%	8.4%
CCn1c(=O)c2sccc2n2c(CCCC(=O)NCc3cccnc3)nnc12	6.6%	19.9%	6.8%	0.5%	-4.5%	-10.0%
CC(C)(C)NC(=O)C(c1ccncc1)N(Cc1ccco1)C(=O)c1ccc(-c2ccccc2)[nH]1 (configuration not stated)	18.4µM*	?	18.4µM*	?	-7.2%	-11.5%
Cc1cc(C)c(OCCNCc2ccccc2)c(C)c1	-29.6%	?	-16.7%	?	-7.4%	3.8%
COc1cc(NC(=O)CSc2nnc(C)n3c2cc2oc(C)cc23)cc(OC)c1	.	?	.	?	?	-4.8%
Cc1cc(Cl)cc(C)c1OCCNCc1ccccc1	?	?	18.4µM*	20.6µM*	-18.0%	-43.5%
Cn1c(=O)c2c(nc(SCCN3CCOCC3)n2Cc2cccc3ccccc23)n(C)c1=O	?	8.2µM*	-18.7%	5.17µM*	-9.0%	-21.7%
CCn1c2ccccc2c2cc(NC(=O)COC(=O)c3cc(OC)c(OC)cc3OC)ccc21	4.7%	20.6µM*	-0.6%	20.6µM*	?	-10.6%
C#Cc1ccc(NC(=O)C2(C)CCN2C(=O)C/C=C/c2ccccc2)cc1 (configuration not stated)	?	16.4µM*	?	9.2µM*	-0.7%	-17.8%
C[C@H](CO)N1C[C@H](C)[C@@H](CN(C)S(C)(=O)=O)Oc2ccc(NC(=O)Nc3ccc(C(F)(F)F)cc3)cc2C1=O	15.2%	?	18.5%	-11.8%	-15.5%	-26.1%
CCOC(=O)c1ccc(S(=O)(=O)N2CCN(C3CC(=O)N(c4ccccc4C(F)(F)F)C3=O)CC2)cc1 (configuration not stated)	7.4%	-12.1%	3.3%	-14.1%	11.3%	10.9%
CCOc1ccccc1NC(=O)CN(c1cc(C)cc(C)c1)S(=O)(=O)c1c(C)nn(C)c1C	.	20.6µM*	.	20.6µM*	?	-47.9%
CCOc1cccc(C2/C(=C(/O)c3ccc4c(c3)CC(C)O4)C(=O)C(=O)N2CCCn2ccnc2)c1 (configuration not stated)	11.0%	-2.3%	17.3%	2.1%	-1.2%	5.8%
CC1(C)N=C(N)N=C(N)N1c1ccc(Cl)cc1	.	?	.	0.335µM*	.	.
CCc1ccc(NC(=O)Cn2c(=O)n(Cc3ccccc3)c(=O)c3oc4ccccc4c32)cc1	.	?	.	?	10.3%	-8.2%
COc1ccc(-n2c(C)cc(C(=O)CCl)c2C)cc1	14.6µM*	1.46µM*	?	1.84µM*	?	22.4µM*
SMILES	HT1080 IDH1KD tx	TDP1 cell CPT	HT1080-NT tox	DT40 TDP1 no CPT	TGFb inhibitor	HepG2 tox
CCCSc1nc(=O)c2c(n1C)NC(=O)CC2c1cccc(F)c1F (configuration not stated)	.	-5.3%	.	-8.7%	7.2%	6.8%
Cc1ccc(C)c(N2CCN(C(=O)c3cn(CC(C)C)c(=O)c4c3c3ccccc3n4C)CC2)c1	.	?	.	23.1µM*	-0.1%	-0.2%
O=C(NCCS(=O)(=O)NC1CCCC1)c1ccccc1	11.2%	4.7%	9.6%	-4.1%	-1.6%	-1.0%
Cc1scc(C(=O)N/N=C/c2ccc(OC(C)C)cc2)c1C	-28.7%	?	-9.3%	?	7.1%	-14.6%
Cc1nc(-c2ccc3c(c2)OCO3)cs1	5.6%	-5.4%	13.6%	-8.9%	8.2%	0.6%
Cc1cc2ncn(S(=O)(=O)c3ccc(S(=O)(=O)N4CCCCCC4)cc3)c2cc1C	?	16.4µM*	6.0%	20.6µM*	-5.5%	-3.7%
C[C@@H]1CCCCO[C@@H](CN(C)Cc2ccc(Cl)c(Cl)c2)[C@@H](C)CN([C@H](C)CO)C(=O)c2cc(NC(=O)CCC(F)(F)F)ccc2O1	?	8.2µM*	?	10.3µM*	?	-25.4%
O=C(CCCCCN1C(=O)[C@@H]2Cc3ccccc3CN2C1=O)Nc1cccc(F)c1	-9.0%	?	-23.6%	14.6µM*	?	-19.2%
Cc1cccc(C)c1NC(=O)c1oc2c(c1C)-c1nn(Cc3ccccc3)cc1CC2	.	18.4µM*	.	14.6µM*	0.0%	-26.9%
Cc1cc(=O)[nH]c(SCc2ccc(Cl)cc2Cl)n1	-5.8%	-18.8%	-8.0%	23.1µM*	-19.5%	-17.5%
O=C(CSCc1cccc(Cl)c1)N1CCN(Cc2ccc3c(c2)OCO3)CC1	-7.9%	-19.3%	-13.1%	-24.5%	-23.7%	-10.6%
CCN1CCN(c2nc3ccccc3nc2C(C#N)C(=O)OC2CCCCC2)CC1 (configuration not stated)	-7.5%	23.1µM*	-5.1%	23.1µM*	0.0%	-45.4%
CN1CCCC1=Nc1ccccc1	-0.3%	-5.7%	4.5%	-3.3%	6.9%	5.7%
